# Measurements from the supplement of paper PMC8975748.
# Where a name gives a salt, the structure may show the parent alone. ± gives the standard deviation of the averaged measurements.
# Assays:
# [1] = tested on: Saccharomyces cerevisiae BY4741 SeMeCo community; test: mean cell size (pixel area) (pixels); higher = larger cells; details: 10 µM; 24 h; SM minimal medium
# Summary of the method: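 Mean cell pixel area per well was measured in a four-plasmid fluorescent community of Saccharomyces cerevisiae BY4741, where every plasmid complements one auxotrophy and carries a fluorescent marker. Cells from an overnight preculture at OD600 = 1.0 were diluted to OD600 = 0.3 and dispensed at 70 µl into 384-well plates acoustically predosed with drug to a final 10 µM in SM medium. Incubation lasted 24 h, followed by paraformaldehyde fixation, automated confocal imaging and analysis in Harmony. Reported figures are averaged over 3 replicates. Same SeMeCo high-content imaging drug screen: Selleck FDA-approved drugs at 10 µM, 24 h in SM medium, 384-well plates, 3 replicates.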
# [2] = tested on: Saccharomyces cerevisiae BY4741 SeMeCo community; test: z-score of prototroph abundance vs DMSO median; higher = larger share of this subpopulation than in DMSO controls; details: 10 µM; 24 h; SM minimal medium; subpopulation (auxotrophy): Prototroph
# Summary of the method: (§1)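 A community of Saccharomyces cerevisiae BY4741 was built from four plasmids that each restored one auxotrophy and encoded a distinct fluorescent protein. Pre-grown overnight to OD600 1.0 and diluted to 0.3, it was dispensed at 70 µl into 384-well plates acoustically predosed with library drugs for a final 10 µM, and grown 24 h in minimal SM medium. Cells were then paraformaldehyde-fixed and imaged by automated confocal microscopy. Thresholds and autofluorescence correction came from single-auxotroph fluorescent strains, and each subpopulation's abundance was scored as a z-score relative to the vehicle-well median.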
# [3] = tested on: Saccharomyces cerevisiae BY4741 SeMeCo community; test: z-score of subpopulation abundance vs DMSO median, subpopulation auxotrophic for M; higher = larger share of this subpopulation than in DMSO controls; details: 10 µM; 24 h; SM minimal medium; subpopulation (auxotrophy): M
# Summary of the method: as §1
# [4] = tested on: Saccharomyces cerevisiae BY4741 SeMeCo community; test: z-score of subpopulation abundance vs DMSO median, subpopulation auxotrophic for L; higher = larger share of this subpopulation than in DMSO controls; details: 10 µM; 24 h; SM minimal medium; subpopulation (auxotrophy): L
# Summary of the method: as §1
# [5] = tested on: Saccharomyces cerevisiae BY4741 SeMeCo community; test: z-score of subpopulation abundance vs DMSO median, subpopulation auxotrophic for U; higher = larger share of this subpopulation than in DMSO controls; details: 10 µM; 24 h; SM minimal medium; subpopulation (auxotrophy): U
# Summary of the method: as §1
# [6] = tested on: Saccharomyces cerevisiae BY4741 SeMeCo community; test: z-score of subpopulation abundance vs DMSO median, subpopulation auxotrophic for H; higher = larger share of this subpopulation than in DMSO controls; details: 10 µM; 24 h; SM minimal medium; subpopulation (auxotrophy): H
# Summary of the method: as §1
# [7] = tested on: Saccharomyces cerevisiae BY4741 SeMeCo community; test: z-score of subpopulation abundance vs DMSO median, subpopulation auxotrophic for LU; higher = larger share of this subpopulation than in DMSO controls; details: 10 µM; 24 h; SM minimal medium; subpopulation (auxotrophy): LU
# Summary of the method: as §1
# [8] = tested on: Saccharomyces cerevisiae BY4741 SeMeCo community; test: z-score of subpopulation abundance vs DMSO median, subpopulation auxotrophic for LM; higher = larger share of this subpopulation than in DMSO controls; details: 10 µM; 24 h; SM minimal medium; subpopulation (auxotrophy): LM
# Summary of the method: as §1
# [9] = tested on: Saccharomyces cerevisiae BY4741 SeMeCo community; test: z-score of subpopulation abundance vs DMSO median, subpopulation auxotrophic for HM; higher = larger share of this subpopulation than in DMSO controls; details: 10 µM; 24 h; SM minimal medium; subpopulation (auxotrophy): HM
# Summary of the method: as §1
# [10] = tested on: Saccharomyces cerevisiae BY4741 SeMeCo community; test: z-score of subpopulation abundance vs DMSO median, subpopulation auxotrophic for HU; higher = larger share of this subpopulation than in DMSO controls; details: 10 µM; 24 h; SM minimal medium; subpopulation (auxotrophy): HU
# Summary of the method: as §1
# [11] = tested on: Saccharomyces cerevisiae BY4741 SeMeCo community; test: z-score of subpopulation abundance vs DMSO median, subpopulation auxotrophic for UM; higher = larger share of this subpopulation than in DMSO controls; details: 10 µM; 24 h; SM minimal medium; subpopulation (auxotrophy): UM
# Summary of the method: as §1
# [12] = tested on: Saccharomyces cerevisiae BY4741 SeMeCo community; test: z-score of subpopulation abundance vs DMSO median, subpopulation auxotrophic for HL; higher = larger share of this subpopulation than in DMSO controls; details: 10 µM; 24 h; SM minimal medium; subpopulation (auxotrophy): HL
# Summary of the method: as §1
# [13] = tested on: Saccharomyces cerevisiae BY4741 SeMeCo community; test: z-score of subpopulation abundance vs DMSO median, subpopulation auxotrophic for HLU; higher = larger share of this subpopulation than in DMSO controls; details: 10 µM; 24 h; SM minimal medium; subpopulation (auxotrophy): HLU
# Summary of the method: as §1
# [14] = tested on: Saccharomyces cerevisiae BY4741 SeMeCo community; test: z-score of subpopulation abundance vs DMSO median, subpopulation auxotrophic for HLM; higher = larger share of this subpopulation than in DMSO controls; details: 10 µM; 24 h; SM minimal medium; subpopulation (auxotrophy): HLM
# Summary of the method: as §1
# [15] = tested on: Saccharomyces cerevisiae BY4741 SeMeCo community; test: z-score of subpopulation abundance vs DMSO median, subpopulation auxotrophic for HUM; higher = larger share of this subpopulation than in DMSO controls; details: 10 µM; 24 h; SM minimal medium; subpopulation (auxotrophy): HUM
# Summary of the method: as §1
# [16] = tested on: Saccharomyces cerevisiae BY4741 SeMeCo community; test: z-score of subpopulation abundance vs DMSO median, subpopulation auxotrophic for HLUM; higher = larger share of this subpopulation than in DMSO controls; details: 10 µM; 24 h; SM minimal medium; subpopulation (auxotrophy): HLUM
# Summary of the method: as §1
# [17] = tested on: Saccharomyces cerevisiae BY4741 SeMeCo community; test: z-score of subpopulation abundance vs DMSO median, subpopulation auxotrophic for LUM; higher = larger share of this subpopulation than in DMSO controls; details: 10 µM; 24 h; SM minimal medium; subpopulation (auxotrophy): LUM
# Summary of the method: as §1
SMILES,mean cell size [1],z-score of prototroph abundance [2],z-score of subpopulation abundance [3],z-score of subpopulation abundance [4],z-score of subpopulation abundance [5],z-score of subpopulation abundance [6],z-score of subpopulation abundance [7],z-score of subpopulation abundance [8],z-score of subpopulation abundance [9],z-score of subpopulation abundance [10],z-score of subpopulation abundance [11],z-score of subpopulation abundance [12],z-score of subpopulation abundance [13],z-score of subpopulation abundance [14],z-score of subpopulation abundance [15],z-score of subpopulation abundance [16],z-score of subpopulation abundance [17]
CC[C@H]1OC(=O)[C@H](C)[C@@H](O[C@H]2C[C@@](C)(OC)[C@@H](O)[C@H](C)O2)[C@H](C)[C@@H](O[C@@H]2O[C@H](C)C[C@H](N(C)C)[C@H]2O)[C@](C)(O)C[C@@H](C)C(=O)[C@H](C)[C@@H](O)[C@]1(C)O [Erythromycin thiocyanate],12.1 ± 0.14,0.64,0.78,-0.64,0.41,-1.72,-0.22,0.36,0.23,-0.7,0.06,-0.71,-0.56,-0.68,-0.41,0,
Clc1ccc(CCC(Cn2ccnc2)Sc2c(Cl)cccc2Cl)cc1 (stereo unspecified) [Butoconazole nitrate],12.5 ± 0.15,-7.6,-9.08,-1.91,1.85,30.8,1.13,-0.84,1.46,13.3,0.67,14.5,12.5,20.2,5.03,20.4,
CC[C@H]1OC(=O)C[C@@H](O)[C@H](C)[C@@H](O[C@@H]2O[C@H](C)[C@@H](O)[C@H](N(C)C)[C@H]2O)[C@@H](CCN2C[C@H](C)C[C@H](C)C2)C[C@@H](C)C(=O)/C=C/C(C)=C/[C@@H]1CO[C@@H]1O[C@H](C)[C@@H](O)[C@@H](OC)[C@H]1OC [Tilmicosin],12.4 ± 0.17,,-0.16,0.75,0.52,0.98,1.26,0.46,0.93,1.52,0.65,1.91,0.58,0.13,0.75,0.67,
O=c1[nH]c2ccccc2n1CCN1CCN(c2cccc(C(F)(F)F)c2)CC1 [Flibanserin],12.25 ± 0.046,0.65,-0.31,-0.73,0.4,-0.96,-0.2,-0.37,-0.79,-0.17,0.43,-0.75,-0.49,-0.86,-0.15,-0.98,
COc1ccc2[nH]c([S@@+]([O-])Cc3ncc(C)c(OC)c3C)nc2c1 [NEXIUM (esomeprazole magnesium)],12.5 ± 0.14,,0.2,1.11,-0.8,,0.11,0.3,0.8,0.68,,1.91,1.46,1.32,-0.41,-0.44,0.51
COc1ccc(C(Cl)=C(c2ccc(OC)cc2)c2ccc(OC)cc2)cc1 [Chlorotrianisene],12.6 ± 0.13,-0.67,1.26,0.44,0.17,1.21,0.41,1.34,1.06,0.01,0.15,0.2,1.95,3.27,0.82,1.18,
Cc1nnc(NS(=O)(=O)c2ccc(N)cc2)s1 [Sulfamethizole],12.3 ± 0.23,0.97,-0.46,0.65,,-1.02,-0.31,-0.01,-1.19,-0.26,-0.65,-0.84,-1.06,-0.87,-0.98,-0.49,-0.52
COc1cccc2c1C(=O)c1c(O)c3c(c(O)c1C2=O)C[C@@](O)(C(=O)CO)C[C@@H]3O[C@H]1C[C@H](N)[C@@H](O)[C@H](C)O1 [Epirubicin HCl],12.6 ± 0.2,,-4.59,1.16,1.23,1.56,2.53,-0.38,-3.22,3.44,-0.97,2.24,2.87,0.2,0.3,4.48,
N[C@@H](C(=O)N[C@@H]1C(=O)N2C(C(=O)O)=C(Cl)CS[C@H]12)c1ccccc1 [Cefaclor],12.45 ± 0.095,,0.46,0.23,0.82,0.49,0.23,0.52,0.64,0.41,0.24,-0.05,-0.22,0.3,0.37,0.66,0.65
CCCCCCCN(CC)CCCC(O)c1ccc(NS(C)(=O)=O)cc1 (stereo unspecified) [Ibutilide Fumarate],12.5 ± 0.2,0.2,-0.42,-0.88,0.93,,0.14,-0.88,0.11,0.97,0.25,-0.89,-0.63,-0.14,0.49,-0.72,
CO/N=C(\C(=O)N[C@@H]1C(=O)N2C(C(=O)[O-])=C(C[N+]3(C)CCCC3)CS[C@H]12)c1csc(N)n1 [Cefepime Dihydrochloride Monohydrate],12.4 ± 0.19,-0.67,0.62,0.49,-0.42,0.4,0.05,0.72,1.14,-0.45,0.07,0.83,0.65,0.34,0.6,0.19,
